Here are results for 28 compounds from PubChem BioAssay.

Inconclusive results are not listed. The source made the active and inactive calls. Rule as the data show it, unless noted: active = inhibition above about 80%; inactive = the rest.

As a reminder, the AC50 is the concentration giving half of the maximal activity seen. For orientation: inhibition means the drop in the measured response relative to a control, in per cent.

The nature of assay [1]: chitosan synthesis blockers in C. neoformans – flow cytometry, Cibacron Brilliant Red staining (AID 1347148; call rule not given here;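 also: compound exposure lasted three days at 37 degrees C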). To be noted: Cryptococcus neoformans chitosan, stronger effect = lower value; at 10 µM unless noted. Background: A flow cytometer gives signals particle by particle.
The nature of assay [2]: viability loss in pontine glioma line – cell-based, SU-DIPG-XXV, MIPE5.0, CellTiter-Glo, qHTS, dose response (AID 1347065; cut-off not given, nearly all actives have AC50 up to about 26 µM;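 also: cells exposed to compound for 48 hours before ATP readout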). The note with it: CellTiter-Glo ATP luminescence. In general terms: Cellular ATP, detected with luciferase, serves as a proxy for viable cell number.
The nature of assay [3]: compounds altering HSF1 focus formation in cells – imaging, Selleck Cancer Library (AID 1347162; in the data active = plate-normalised HSF1 focus index below about 0.46). To be noted: human cells, HSF1 nuclear foci imaging, at 10 µM; SSMD: measured here: HSF1 foci SSMD mean; cell count: measured here: cell number; plate-normalised HSF1 focus index: stronger effect = lower value.
Assay [4] is described as follows: rescue of PC12 cells from polyQ htt toxicity – LDH release (AID 1610). The note with it: PC12 mutant huntingtin toxicity, final LDH at 4 uM, stronger effect = lower value.
For assay [5], the target named is Huntingtin (Homo sapiens) (UniProt P42858). Description: mutant huntingtin aggregation blockers – QA1, dose response (AID 1584). To be noted: in vitro mutant huntingtin aggregation assay; confirmation test; at 10 µM; stronger effect = lower value.
Chain of Huntingtin (Homo sapiens) (P42858 whole entry, looked up): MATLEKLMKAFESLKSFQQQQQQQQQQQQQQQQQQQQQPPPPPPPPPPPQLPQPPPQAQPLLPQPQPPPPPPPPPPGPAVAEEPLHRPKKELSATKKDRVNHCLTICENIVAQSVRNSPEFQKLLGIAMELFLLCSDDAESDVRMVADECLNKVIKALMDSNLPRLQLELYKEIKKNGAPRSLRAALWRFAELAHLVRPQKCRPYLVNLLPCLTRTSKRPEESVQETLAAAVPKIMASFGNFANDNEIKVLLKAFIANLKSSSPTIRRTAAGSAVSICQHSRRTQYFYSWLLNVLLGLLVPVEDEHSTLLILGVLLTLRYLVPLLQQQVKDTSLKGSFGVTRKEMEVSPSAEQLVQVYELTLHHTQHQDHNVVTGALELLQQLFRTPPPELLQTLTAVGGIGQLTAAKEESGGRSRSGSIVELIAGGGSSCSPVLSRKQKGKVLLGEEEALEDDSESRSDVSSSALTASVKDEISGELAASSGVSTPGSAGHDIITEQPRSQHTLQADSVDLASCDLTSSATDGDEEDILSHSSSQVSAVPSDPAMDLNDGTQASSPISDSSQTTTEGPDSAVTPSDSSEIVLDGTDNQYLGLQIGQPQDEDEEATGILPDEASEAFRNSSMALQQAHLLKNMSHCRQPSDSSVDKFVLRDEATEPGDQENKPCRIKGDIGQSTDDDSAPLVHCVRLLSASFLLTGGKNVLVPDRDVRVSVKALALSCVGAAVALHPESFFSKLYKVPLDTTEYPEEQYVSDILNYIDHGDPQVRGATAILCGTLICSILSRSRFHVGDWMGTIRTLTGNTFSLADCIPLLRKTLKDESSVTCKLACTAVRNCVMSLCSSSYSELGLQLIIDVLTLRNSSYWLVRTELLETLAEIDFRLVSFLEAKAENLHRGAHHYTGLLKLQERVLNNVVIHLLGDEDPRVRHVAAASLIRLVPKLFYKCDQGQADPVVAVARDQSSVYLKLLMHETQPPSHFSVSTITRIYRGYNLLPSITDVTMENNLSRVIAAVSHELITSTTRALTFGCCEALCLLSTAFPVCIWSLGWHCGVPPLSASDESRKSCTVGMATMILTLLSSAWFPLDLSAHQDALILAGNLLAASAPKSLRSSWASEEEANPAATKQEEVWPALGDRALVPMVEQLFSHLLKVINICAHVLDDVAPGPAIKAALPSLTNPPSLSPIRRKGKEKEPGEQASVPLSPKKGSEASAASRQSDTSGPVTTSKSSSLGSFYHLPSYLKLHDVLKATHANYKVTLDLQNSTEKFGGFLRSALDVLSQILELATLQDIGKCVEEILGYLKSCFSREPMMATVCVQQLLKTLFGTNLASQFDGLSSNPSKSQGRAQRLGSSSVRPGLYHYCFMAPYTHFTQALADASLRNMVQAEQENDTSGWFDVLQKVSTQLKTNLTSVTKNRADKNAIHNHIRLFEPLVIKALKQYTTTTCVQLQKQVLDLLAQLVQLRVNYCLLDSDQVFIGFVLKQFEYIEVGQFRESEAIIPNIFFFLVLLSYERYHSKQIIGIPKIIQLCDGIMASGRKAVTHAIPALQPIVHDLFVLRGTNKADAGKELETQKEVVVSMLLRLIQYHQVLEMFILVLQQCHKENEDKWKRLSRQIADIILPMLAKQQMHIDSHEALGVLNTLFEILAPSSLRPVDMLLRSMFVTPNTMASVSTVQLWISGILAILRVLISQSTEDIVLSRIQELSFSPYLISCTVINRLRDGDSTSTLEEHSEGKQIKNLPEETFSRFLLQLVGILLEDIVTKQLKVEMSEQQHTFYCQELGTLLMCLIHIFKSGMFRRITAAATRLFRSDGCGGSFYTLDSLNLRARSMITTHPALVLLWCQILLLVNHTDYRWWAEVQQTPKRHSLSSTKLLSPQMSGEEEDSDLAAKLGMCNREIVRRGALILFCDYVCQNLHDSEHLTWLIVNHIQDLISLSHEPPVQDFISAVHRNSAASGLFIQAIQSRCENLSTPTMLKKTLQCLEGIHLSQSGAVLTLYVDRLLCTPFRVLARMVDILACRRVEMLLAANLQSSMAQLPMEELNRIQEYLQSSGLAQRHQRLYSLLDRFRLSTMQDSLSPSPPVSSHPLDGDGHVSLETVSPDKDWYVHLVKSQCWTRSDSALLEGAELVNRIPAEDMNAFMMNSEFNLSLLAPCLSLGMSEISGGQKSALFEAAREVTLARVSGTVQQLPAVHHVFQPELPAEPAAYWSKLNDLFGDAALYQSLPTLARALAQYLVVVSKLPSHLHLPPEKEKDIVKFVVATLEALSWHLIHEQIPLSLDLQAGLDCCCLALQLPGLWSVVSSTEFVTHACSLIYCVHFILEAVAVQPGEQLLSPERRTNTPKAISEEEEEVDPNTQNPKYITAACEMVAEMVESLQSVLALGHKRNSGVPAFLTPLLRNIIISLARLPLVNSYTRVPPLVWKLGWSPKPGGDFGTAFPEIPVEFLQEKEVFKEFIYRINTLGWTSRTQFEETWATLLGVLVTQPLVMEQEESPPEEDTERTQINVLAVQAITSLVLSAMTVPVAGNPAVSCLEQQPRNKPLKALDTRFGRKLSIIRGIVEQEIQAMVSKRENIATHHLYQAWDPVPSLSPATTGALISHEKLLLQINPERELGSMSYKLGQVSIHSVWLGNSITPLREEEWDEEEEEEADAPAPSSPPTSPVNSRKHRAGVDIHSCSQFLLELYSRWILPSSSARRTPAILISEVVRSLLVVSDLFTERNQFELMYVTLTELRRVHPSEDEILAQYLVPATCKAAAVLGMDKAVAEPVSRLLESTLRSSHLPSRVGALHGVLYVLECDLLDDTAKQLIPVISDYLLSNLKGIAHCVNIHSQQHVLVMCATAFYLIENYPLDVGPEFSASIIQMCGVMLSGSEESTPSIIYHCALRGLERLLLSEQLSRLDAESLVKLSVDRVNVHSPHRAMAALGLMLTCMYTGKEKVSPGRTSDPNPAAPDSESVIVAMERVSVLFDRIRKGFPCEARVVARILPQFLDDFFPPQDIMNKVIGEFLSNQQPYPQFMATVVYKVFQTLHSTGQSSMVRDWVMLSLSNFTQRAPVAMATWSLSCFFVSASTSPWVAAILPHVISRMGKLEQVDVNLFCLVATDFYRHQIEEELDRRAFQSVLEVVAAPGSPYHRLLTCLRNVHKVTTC
Assay [6] is described as follows: growth inhibition, single agents and combos, LFS_MB_1R, cell-based, cisplatin or BGB combos, synergistic combos for chromothripsis tumors (AID 1671452).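 Also: cells exposed for 96 hours before readout.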 The note with it: LFS_MB_1R medulloblastoma cells, stronger effect = higher value.
Assay [7] in a line: growth inhibition, single agents and combos, CRL2098, cell-based, BGB or cisplatin IC20 combos, synergistic combos for chromothripsis tumors (AID 1671454).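 Also: cells exposed for 96 h before readout; 0% = vehicle DMSO and 100% = killing by high DMSO.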 The note with it: CRL2098 osteosarcoma cells, drug combinations, stronger effect = higher value.
Assay [8] can be described thus: growth inhibition, single agents and combos, HD-MB03, cell-based, BGB or cisplatin IC20 combos, synergistic combos for chromothripsis tumors (AID 1671455; in the data active = inhibition above about 83%;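 also: 0% = vehicle DMSO and 100% = high DMSO as cytotoxic control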). The note with it: HD-MB03 medulloblastoma cells, stronger effect = higher value.
Assay [9] in a line: growth inhibition, single agents and combos, UWB1.289, cell-based, BGB or cisplatin combos, synergistic combos for chromothripsis tumors (AID 1671456).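 Also: cells exposed to compound for four days; 0% = vehicle DMSO and 100% = killing by high DMSO.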 To be noted: UWB1.289 ovarian carcinoma cells, stronger effect = higher value.
The nature of assay [10]: growth inhibition, single agents and combos, LFS_MB_2R, cell-based, cisplatin combos, synergistic combos for chromothripsis tumors (AID 1671457).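 Also: cells exposed to compound for four days before readout.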 The note with it: LFS_MB_2R medulloblastoma cells, stronger effect = higher value.
Assay [11] can be described thus: UWB1.289_BRCA1 ovarian cancer growth, cell-based, BGB or cisplatin combinations (AID 1671459). The note with it: UWB1.289 BRCA1 ovarian carcinoma, drug combinations, stronger effect = higher value.
The nature of assay [12]: drug combination toxicity in non-malignant astrocytes – cell-based, BGB or cisplatin IC20 combos, cytotoxicity control for chromothriptic childhood tumor combination screen (AID 1671460).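 Also: cells exposed to compounds for 96 hours before viability readout; 0% = vehicle and 100% = killing control.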 The note with it: Human astrocytes, viability inhibition, drug combinations, at 0.5 µM, stronger effect = higher value.
A short description of assay [13]: glutamate excitotoxicity neuroprotectants – cell-based, TUNEL DNA degradation staining, MNGlu (AID 1594; call rule not given here). To be noted: motor neurons, glutamate-induced death, at 1 µM, stronger effect = higher value.
Assay [14] is described as follows: selective SMN2 exon splicing luciferase activators – cell-based, SMN2/SMN1 luciferase reporters (AID 1598; call rule not given here). To be noted: SMN2 vs SMN1 luciferase splicing reporter cells, at 10 µM; SMN1 luciferase ratio: measured here: SMN1 luciferase reporter average; SMN2 luciferase ratio: measured here: SMN2 luciferase reporter average, stronger effect = higher value; SMN2/SMN1 luciferase ratio: stronger effect = higher value. (A reporter such as luciferase makes a cellular process visible.)

The mark [15] stands for this setting: measured here: combination with BGB IC40, at 0.05 µM.
[16] abbreviates: measured here: combination with cisplatin, at 0.5 µM.
The mark [17] stands for this setting: measured here: combination with cisplatin, at 5 µM.
The mark [18] stands for this setting: measured here: combination with BGB at IC20, at 0.5 µM.
[19] abbreviates: measured here: combination with cisplatin at IC20, at 0.5 µM.
Where [20] appears, read: measured here: combo with BGB at IC20, at 0.5 µM.
Where [21] appears, read: measured here: combo with cisplatin at IC20, at 0.5 µM.
Where [22] appears, read: measured here: inhibition with BGB combination, at 0.05 µM.
The mark [23] stands for this setting: measured here: inhibition with cisplatin combination, at 0.05 µM.
The mark [24] stands for this setting: BGB combination, concentration series, at 5 µM.
Where [25] appears, read: cisplatin combination, concentration series, at 5 µM.
[26] abbreviates: measured here: combo with BGB IC20.
Setting [27] is: measured here: combo with cisplatin IC20.

`COc1cc(CNC(=O)CCCC/C=C/C(C)C)ccc1O`: in assay [1], the fold fluorescence is 7.26 [at 163.7 µM] (inactive).
In the case of `NCCc1cnc[nH]1`, the compound was called inactive in assay [2]. For the same compound, in [1], the fold fluorescence was 5.22 [at 449.9 µM] (inactive).
Take `COc1c(C)c2c(c(O)c1C/C=C(\C)CCC(=O)O)C(=O)OC2`: in assay [1], the fold fluorescence was 7.43 [at 156.1 µM] (inactive). For the same compound, in assay [3], the SSMD was -0.56, the cell count is 7660 and the plate-normalised HSF1 focus index was 0.964 (inactive).
Regarding `O=c1cc(-c2ccc(O)cc2)oc2cc(O)cc(O)c12`, the normalised LDH release in [4] stood at 0.887.
On to `O=C(CCc1ccc(O)cc1)c1c(O)cc(O)cc1O[C@@H]1O[C@H](CO)[C@@H](O)[C@H](O)[C@H]1O`, for which the outcome in assay [2] was inactive.
Consider `CCC(c1ccc(O)cc1)C(CC)c1ccc(O)cc1` (stereo unspecified), for which the compound was classed as inactive in assay [2].
Consider `O=C(/C=C/C=C/c1ccc2c(c1)OCO2)N1CCCCC1`, for which the call in assay [2] was inactive.
Take `O=C1C[C@@H](c2ccc(O)cc2)Oc2cc(O)cc(O)c21`: the result in assay [2] was inactive.
With `COc1ccc2cc1Oc1ccc(cc1)C[C@H]1c3cc(c(OC)cc3CCN1C)Oc1c(OC)c(OC)cc3c1[C@H](C2)N(C)CC3`, the fold fluorescence in assay [1] was 5.71 [at 80.3 µM] (inactive).
Regarding `O=C(CCc1ccc(O)cc1)c1c(O)cc(O)cc1O`, the outcome in [2] was inactive. Moreover, in assay [3], the SSMD came to 2.09, the cell count amounted to 7280 and the plate-normalised HSF1 focus index is 1.13 (inactive).
With `c1ccc2c(Cc3c[nH]c4ccccc34)c[nH]c2c1`, the compound was called inactive in assay [2]. The fold fluorescence in assay [1] was 4.77 (inactive).
With `Cc1cc(O)c2c(c1)C(=O)c1cccc(O)c1C2=O`, the call in assay [2] was inactive. Also, in assay [3], the SSMD amounted to 1.91, the cell count came out at 7380 and the plate-normalised HSF1 focus index is 1.07 (inactive).
Take `c1coc(CNc2ncnc3nc[nH]c23)c1`: the compound was called inactive in assay [2].
Regarding `O=c1c(O)c(-c2ccc(O)cc2O)oc2cc(O)cc(O)c12`, the aggregation ratio in [5] was found to be 0.704.
`COc1ccc(-c2coc3cc(O)cc(O)c3c2=O)cc1` registered a normalised LDH release in assay [4] of 1.03. The outcome in assay [2] was inactive.
With `CN1C2CCC1CC(OC(=O)C(CO)c1ccccc1)C2` (stereo unspecified), in [2], the compound was classed as inactive.
As for `O=c1cc(-c2ccccc2)oc2cc(O)cc(O)c12`, the AC50 in assay [2] was 20.9 µM (active).
For the compound `CCn1nc(C(=O)O)c(=O)c2cc3c(cc21)OCO3`, the inhibition in [6] (at 0.5 µM) is -36.2% (inactive); in [6] (setting [15]) it was -30.8%; in [6] (setting [16]), -40.5%; in [6] (setting [17]), 15.7%; in assay [7] (at 0.5 µM) it was -51.5% (inactive); in assay [7] (setting [18]), -50.7%. In addition, the inhibition in [7] (setting [19]) is -58%; in assay [8] (at 0.5 µM) it was -4.61% (inactive); in assay [8] (setting [20]), -9.5%; in [8] (setting [21]), -2.73%; in assay [9] (at 0.5 µM), -2.26% (inactive); in [9] (setting [22]) it was -31.4%. Further, the inhibition in assay [9] (setting [23]) is -13.5%; in [10] (at 0.5 µM) it was -9.44% (inactive); in assay [10] (setting [16]), -16.5%; in assay [10] (setting [17]) it was -17.7%; in assay [11] (setting [24]) it was 14%; in assay [11] (at 0.5 µM), -2.39% (inactive). Besides, the inhibition in assay [11] (setting [25]) is 6.77%; in assay [12], 10.8% (inactive); in assay [12] (setting [26]), 8.46%; in assay [12] (setting [27]), 10.9%.
For the compound `O=C(/C=C/c1ccc(O)c(O)c1)OCCc1ccccc1`, the fold fluorescence in [1] was 6.87 [at 175.9 µM] (inactive).
Turning to `CC[C@H]1OC(=O)[C@H](C)[C@@H](O[C@H]2C[C@@](C)(OC)[C@@H](O)[C@H](C)O2)[C@H](C)[C@@H](O[C@@H]2O[C@H](C)C[C@H](N(C)C)[C@H]2O)[C@](C)(O)C[C@@H](C)C(=O)[C@H](C)[C@@H](O)[C@]1(C)O`, in assay [2], the call was inactive.
Take `O=c1c(O)c(-c2ccc(O)c(O)c2)oc2cc(O)ccc12`: the inhibition was -4.27% (inactive) in [6] (at 0.5 µM); -15.9% in assay [6] (setting [15]); -18.5% in assay [6] (setting [16]); -12.6% in assay [6] (setting [17]); 3.92% (inactive) in assay [7] (at 0.5 µM); -8.68% in [7] (setting [18]). Moreover, the inhibition in assay [7] (setting [19]) was 27.9%; in [8] (at 0.5 µM), -0.08% (inactive); in [8] (setting [20]), 1.14%; in [8] (setting [21]) it was -0.856%; in assay [9] (at 0.5 µM), 3.05% (inactive); in assay [9] (setting [22]), 1.82%. For the same compound, the inhibition in [9] (setting [23]) is -4.79%; in [10] (at 0.5 µM), 1.64% (inactive); in assay [10] (setting [16]), -4.17%; in assay [10] (setting [17]) it was -0.986%; in assay [11] (setting [24]), 14.5%; in assay [11] (at 0.5 µM) it was 1.05% (inactive). Moreover, the inhibition in [11] (setting [25]) is 19.6%; in assay [12], 10.6% (inactive); in assay [12] (setting [26]) it was 1.09%; in assay [12] (setting [27]) it was 26.6%.
`CN1CCc2cccc3c2C1Cc1ccc(O)c(O)c1-3` (stereo unspecified) had a normalised LDH release in assay [4] of 0.891.
On to `COc1c2ccoc2cc2oc(=O)ccc12`, for which the inhibition in assay [6] (at 0.5 µM) was -1.71% (inactive); in assay [6] (setting [15]), -39.8%; in assay [6] (setting [16]) it was -31.5%; in [6] (setting [17]), 0.408%; in [7] (at 0.5 µM), -46.9% (inactive); in assay [7] (setting [18]), -48%. The inhibition in assay [7] (setting [19]) was -47.5%; in assay [8] (at 0.5 µM) it was -4.51% (inactive); in assay [8] (setting [20]), -4.11%; in [8] (setting [21]), -2.34%; in assay [9] (at 0.5 µM) it was -2.25% (inactive); in assay [9] (setting [22]) it was -12.4%. The inhibition in assay [9] (setting [23]) was -7.34%; in assay [10] (at 0.5 µM), -16.1% (inactive); in assay [10] (setting [16]) it was -10.7%; in [10] (setting [17]) it was 0.771%; in [11] (setting [24]), 5.68%; in assay [11] (at 0.5 µM), -4.34% (inactive). The inhibition in assay [11] (setting [25]) was 13.5%; in assay [12], 1.97% (inactive); in assay [12] (setting [26]), -6.42%; in assay [12] (setting [27]), 7.69%.
With `Cc1cc(/C=C/c2ccc3cc(N(C)C)ccc3[n+]2C)c(C)n1-c1ccccc1`, the aggregation ratio in assay [5] is 0.715.
Take `CN1CCc2c(c3ccccc3n2Cc2ccccc2)C1`: the protection in assay [13] was 49% (active). This compound yielded a normalised LDH release in assay [4] of 0.901.
Consider `CC(C(=O)O)c1ccc(N2Cc3ccccc3C2=O)cc1` (stereo unspecified), for which, in [14], the SMN1 luciferase ratio was 0.71, the SMN2/SMN1 luciferase ratio was 2.02 (active) and the SMN2 luciferase ratio is 1.4.
Take `NC(N)=NCCCCN=C(N)N`: the protection in [13] is 45% (active).
Regarding `C=C1c2c(Cl)ccc(O)c2C(O)=C2C(=O)[C@]3(O)C(O)=C(C(N)=O)C(=O)[C@@H](N(C)C)[C@@H]3[C@@H](O)[C@H]12`, in [5], the aggregation ratio is 0.703.
